The whole screen tested about 5,500 compounds, of which about 2,000 (36%) were called active. Roughly 18% stayed inconclusive and do not appear here. Rule as the data show it: active = normalized growth mostly below about 0.91 (no sharp cut-off); inconclusive = no clear call, values can overlap the other calls; inactive = mostly above about 0.92. Some of the results follow.
Test: chemical genetic growth profiling, strain panel (AID 1159580);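 also: tested at 20 µM; growth read once vehicle control cultures reached saturation at 30 °C; 1 = growth at the plate median or of vehicle wells; lower values mean less growth of the strain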
Details: S. cerevisiae deletion strains, growth OD

Measured: normalized growth

C[C@H]1[C@H](C)CC[C@]2(C(=O)O)CC[C@]3(C)C(=CCC4[C@@]5(C)C[C@@H](O)[C@H](O)[C@@](C)(CO)C5CC[C@]43C)[C@H]12 (stereo not given in full)
active: locus YLR113W, strain HOG1, active compounds read low 0.721
inactive: locus YAL021C, strain ccr4, active compounds read low 0.993 | locus YAL026C, strain drs2, active compounds read low 1.04 | locus YAL030W, strain snc1, active compounds read low 1.02 | locus YBL061C, strain skt5, active compounds read low 1.01 | locus YBR009C, strain hhf1, active compounds read low 1.01 | locus YBR023C, strain chs3, active compounds read low 0.995 | locus YBR171W, strain sec66, active compounds read low 1.04 | locus YBR231C, strain swc5, active compounds read low 1.03 | locus YBR279W, strain paf1, active compounds read low 1.01 | locus YCL011C, strain gbp2, active compounds read low 1.02 | locus YCL016C, strain dcc1, active compounds read low 1.01 | locus YCL061C, strain MRC1, active compounds read low 1.02 | locus YCL069W, strain vba3, active compounds read low 1.03 | locus YCR088W, strain abp1, active compounds read low 1.03 | locus YDL005C, strain med2, active compounds read low 1.03 | locus YDL040C, strain nat1, active compounds read low 1.02 | locus YDR001C, strain nth1, active compounds read low 1.03 | locus YDR069C, strain doa4, active compounds read low 1.02 | locus YDR137W, strain rgp1, active compounds read low 0.982 | locus YDR159W, strain sac3, active compounds read low 0.983 | locus YDR195W, strain ref2 0.945 | locus YDR297W, strain sur2, active compounds read low 1.02 | locus YDR334W, strain swr1, active compounds read low 1.04 | locus YDR335W, strain msn5, active compounds read low 1.02 | locus YDR392W, strain spt3, active compounds read low 0.931 | locus YEL003W, strain gim4, active compounds read low 1.02 | locus YEL037C, strain rad23, active compounds read low 1.03 | locus YEL061C, strain CIN8 (second series), active compounds read low 1.03 | locus YER015W, strain faa2, active compounds read low 1.02 | locus YER016W, strain bim1, active compounds read low 1.02 | locus YER111C, strain swi4, active compounds read low 1.03 | locus YER155C, strain BEM2 (second series), active compounds read low 1 | locus YFR010W, strain ubp6, active compounds read low 1.04 | locus YGL167C, strain pmr1, active compounds read low 1.03 | locus YGL173C, strain kem1, active compounds read low 1.03 | locus YGL227W, strain vid30, active compounds read low 1.04 | locus YGL240W, strain doc1, active compounds read low 0.988 | locus YGL253W, strain hxk2, active compounds read low 1.03 | locus YHR013C, strain ard1, active compounds read low 1.03 | locus YHR027C, strain rpn1, active compounds read low 1.02 | locus YHR030C, strain SLT2, active compounds read low 0.949 | locus YHR079C, strain IRE1, active compounds read low 0.937 | locus YHR142W, strain chs7, active compounds read low 0.996 | locus YJL092W, strain hpr5, active compounds read low 1.04 | locus YJL095W, strain BCK1 (second series), active compounds read low 1.02 | locus YJL095W, strain BCK1, active compounds read low 0.911 | locus YJL115W, strain asf1, active compounds read low 1.02 | locus YJL129C, strain trk1, active compounds read low 1 | locus YJL154C, strain vps35, active compounds read low 1.03 | locus YJL164C, strain tpk1, active compounds read low 0.993 | locus YJL166W, strain qcr8, active compounds read low 0.996 | locus YJL187C, strain SWE1, active compounds read low 1.02 | locus YJR066W, strain TOR1, active compounds read low 0.939 | locus YKL160W, strain elf1, active compounds read low 0.975 | locus YKR026C, strain gcn3, active compounds read low 1.03 | locus YKR091W, strain srl3, active compounds read low 1.02 | locus YLL001W, strain dnm1, active compounds read low 1 | locus YLL026W, active compounds read low 1.01 | locus YLL041C, strain sdh2, active compounds read low 1.02 | locus YLR027C, strain aat2, active compounds read low 1.01 | locus YLR221C, strain rsa3, active compounds read low 0.982 | locus YLR258W, strain gsy2, active compounds read low 1.01 | locus YLR262C, strain YPT6 (second series), active compounds read low 0.975 | locus YLR320W, strain mms22, active compounds read low 1.02 | locus YLR342W, strain FKS1, active compounds read low 1.04 | locus YLR357W, strain rsc2, active compounds read low 1.05 | locus YLR370C, strain arc18, active compounds read low 1.03 | locus YLR384C, strain iki3, active compounds read low 1.03 | locus YML120C, strain ndi1, active compounds read low 0.978 | locus YMR058W, strain fet3, active compounds read low 1.03 | locus YMR125W, strain sto1, active compounds read low 1.05 | locus YMR129W, active compounds read low 1.04 | locus YMR205C, strain PFK2, active compounds read low 1.01 | locus YMR231W, strain pep5, active compounds read low 1.03 | locus YNL071W, strain lat1, active compounds read low 1.02 | locus YNL183C, strain NPR1, active compounds read low 0.894 | locus YNL209W, strain ssb2, active compounds read low 1.03 | locus YNL248C, strain rpa49, active compounds read low 1.03 | locus YNL322C, strain KRE1 (second series), active compounds read low 1.03 | locus YNR049C, strain mso1, active compounds read low 1.03 | locus YOR001W, strain rrp6, active compounds read low 0.973 | locus YOR070C, strain gyp1, active compounds read low 1.01 | locus YOR080W, strain dia2, active compounds read low 1.03 | locus YOR083W, strain WHI5, active compounds read low 0.984 | locus YOR106W, strain vam3, active compounds read low 0.981 | locus YOR231W, strain MKK1, active compounds read low 0.973 | locus YOR265W, strain rbl2, active compounds read low 1.02 | locus YOR270C, strain vph1, active compounds read low 1.03 | locus YOR290C, strain snf2, active compounds read low 0.968 | locus YPL051W, strain arl3, active compounds read low 0.974 | locus YPL078C, strain atp4, active compounds read low 1 | locus YPL106C, strain sse1, active compounds read low 1.01 | locus YPL240C, strain hsp82, active compounds read low 1.03 | locus YPL256C, strain CLN2, active compounds read low 0.963

— PubChem BioAssay AID1159580 (chemical genetic matrix, 2015)
